Experimental findings from PubChem BioAssay (Tox21) are described below.

SMILES strings stand for the structures. Activity calls are given as the source filed them. A call without a number means that no potency is given here. Calls follow the shape of the dose curve; as a rule, active = well fitted curve in the direction sought with a large enough effect in the repeat runs; inconclusive = weak or mixed curves; inactive = flat fitted curve, though single readings scatter.

This assay can be described thus: qHTS assay to test for compound auto fluorescence at 460 nm (blue) in HepG2 cell free culture (AID 720685). The conditions noted are these: Cell-free culture medium, blue autofluorescence 405/460 nm; series mostly up to 91.3 µM. The source says: U.S. Tox21 Program National Center for Advancing Translational Sciences [NCATS] NIH Chemical Genomics Center [NCGC] U.S. Environmental Protection Agency [EPA] National Institutes of Environmental Health Sciences [NIEHS] National Toxicology Program [NTP] U.S. Food and Drug Administration [FDA] Tox21 Assay Overview: Compound auto fluorescence often interferes with screening of the compound library against various biological targets and signaling pathways. Some of these compounds may have fluorophoric properties. Such properties may interfere with the assay outputs resulting in false positives and/or negatives. To decrease such complications and ensure the compound activities are relevant in terms of biological response, the Tox21 10K compound library was screened for auto fluorescence. From the fluorophores used as reporter signals in our screening assays, the auto fluorescence equivalencies of compounds against three fluorophores have been evaluated: Triamterene, Fluorescein and Rose Bengal sodium for blue, green and red fluorescence, respectively. The fluorescence intensities were measured using Excitation/Emission wavelengths at 405/460nm, 485/535nm and 540/590nm for blue, green and red labels, respectively. This assay includes the blue fluorescence data.
Tox21 Assay Protocol Summary: 5 uL of culture medium (MEM containing 10% FBS) per well was dispensed into black wall/clear bottom 1536-well plates using a Multidrop Combi Dispenser (ThermoFisher Scientific, Waltham, MA). After 23 nL compound or DMSO vehicle was transferred into assay plate by a pintool work station (Kalypsys, San Diego, CA), fluorescence intensities in the assay plates were measured by an Envision (PerkinElmer, Shelton, CT) plate reader using three labels for measuring blue, green and red fluorescence at […] 460, 535 and 590nm respectively.
(In qHTS, concentration-response curves come from the screen itself.)
As to `NC1CCCCC1N` (stereo not given), the Potency entry is “inactive”.
Turning to `CCCCCCCC(=O)O`, the Potency result was “inactive”.
On to `CC(C)c1ccc(C(C)C)cc1`, for which the Potency result was “inactive”.
Turning to `CCn1cc(C(=O)O)c(=O)c2cc3c(cc21)OCO3`, the Potency entry was “inactive”.
In the case of `COCN(COC)c1nc(N(COC)COC)nc(N(COC)COC)n1` it was “inactive”.
With `CCCOCC(C)O` (stereo not given), the Potency entry was “inactive”.
In the case of `CN1CCCC1=O` it was “inactive”; in that of `CN=C(NC#N)NCCSCc1nc[nH]c1C`, “inactive”.
`Cc1ccc(C)c(S(=O)(=O)O)c1`: the Potency result was “inactive”.
For `O=[N+]([O-])c1ccccc1C(F)(F)F`, the Potency result was “inactive”.
On to `C=C(C)CC(C)(C)C`, for which the Potency entry was “inactive”.
Next, `CCCCCC(C)=O`: “inactive”; `COc1ccc(N)c(OC)c1`: “inactive”; `Cc1cccc(C)c1[N+](=O)[O-]`: “inactive”.
Consider `C[n+]1ccn(CCO)c1`, for which the Potency result was “inactive”.
On to `CC(=O)OC[C@H]1O[C@@](COC(C)=O)(O[C@H]2O[C@H](COC(C)=O)[C@@H](OC(C)=O)[C@H](OC(C)=O)[C@H]2OC(C)=O)[C@@H](OC(C)=O)[C@@H]1OC(C)=O`, for which the Potency result is “inactive”.
With `CN1Cc2c(N)cccc2C(c2ccccc2)C1` (stereo not given), the Potency result was “inactive”.
With `CS(=O)(=O)c1ccc(Cl)cc1`, the Potency entry was “inactive”.
As to `OCc1ccc(Cl)cc1Cl`, the Potency result was “inactive”.
In the case of `COc1c(Cl)ccc(Cl)c1C(=O)O` it was “inactive”; in that of `CCCCC(=O)O`, “inactive”; in that of `CO[Si](CCCNCCN)(OC)OC`, “inactive”.
Take `CCN(CC)CCNC(=O)c1ccc(N)cc1`: the Potency result was “inactive”.
In the case of `NC(=O)NC(N)=O`, the Potency entry was “inactive”.
Take `OCC(O)CS` (stereo not given): the Potency result is “inactive”.
As to `Cc1ccccc1Cl`, the Potency result was “inactive”.
In the case of `O=Cc1ccc(CO)o1` it was “inactive”; in that of `Nc1cccc(C(F)(F)F)c1`, “inactive”; in that of `Clc1cccc(Cl)c1NC1=NCCN1`, “inactive”.
On to `CC(COCC(C)OC(=O)c1ccccc1)OC(=O)c1ccccc1` (stereo not given), for which the Potency result was “inactive”.
Regarding `O=C(Cl)c1ccc(C(=O)Cl)cc1`, the Potency entry is “inactive”.
As to `C=CC(=O)NCOCCCC`, the Potency result was “inactive”.
On to `CCCCCCC(=O)O`, for which the Potency entry was “inactive”.
For the compound `OC[C@H]1O[C@@H](Oc2ccc(O)cc2)[C@H](O)[C@@H](O)[C@@H]1O`, the Potency result is “inactive”.
In the case of `CCc1cccc(O)c1` it was “inactive”.
Regarding `CC1(C)C(=O)N(Cl)C(=O)N1Cl`, the Potency entry was “inactive”.
As for `Cc1cc(C)cc(O)c1`, the Potency entry was “inactive”.
Take `CC/C=C(\C(=O)N[C@@H]1C(=O)N2C(C(=O)OCOC(=O)C(C)(C)C)=C(COC(N)=O)CS[C@H]12)c1csc(N)n1`: the Potency entry is “inactive”.
Turning to `CCOC(=O)CC(=O)OCC`, the Potency entry is “inactive”.
Next, `C=C1C[C@]23C[C@@]1(O)CC[C@H]2[C@@]12C=C[C@H](O)[C@@](C)(C(=O)O1)[C@H]2[C@@H]3C(=O)O`: “inactive”.
